Source: PubChem (National Center for Advancing Translational Sciences (NCATS))
Hits are enriched below; roughly 19% of the tested compounds scored in any of these assays.
IL1B secr inh = qHTS for Inhibitors of Inflammasome Signaling: IL-1-beta AlphaLISA Primary Screen. THP-1 LPS/ATP IL-1B secretion, AlphaLISA, 16 h; active compounds read low. activity change, % at 57.5 µM. actives 4.7% (n = 360,000). AID 743279, 2014; in the data active = activity change below about -50%; inconclusive = mostly about -30% to -49%
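THP-1 cells pretreated 1 hr with compounds (up to 57.5 uM final), then stimulated with LPS (250 ng/mL final) plus ATP (1.25 mM final); secreted IL-1B measured by AlphaLISA after 16 hr, decreased signal indicating inhibition.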
HT1080NT lethal = qHTS for induction of synthetic lethality in tumor cells producing 2HG: qHTS for the HT-1080-NT fibrosarcoma cell line | actives 1.6% (n = 360,000) | Potency, µM (highest dose often 46.1 µM), hits mostly cytotoxic | HT-1080-NT fibrosarcoma viability, CellTiter-Glo ATP luminescence, 48 h;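 note: NT is the 2HG producing partner of a matched IDH1 knockdown line; nearly all actives have a fitted effect of over 55% in size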
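HT-1080-NT fibrosarcoma cells (2HG-overproducing), 750 cells/well in RPMI with 5% FBS, dosed after 2 h and incubated 48 h at 37C. CellTiter-Glo luminescence normalized to DMSO and no-cell wells; concentration-response curves fitted and classed.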
TDP1 cell CPT = qHTS for Inhibitors of human tyrosyl-DNA phosphodiesterase 1 (TDP1): qHTS in cells in presence of CPT; actives 12% (n = 420,000); Potency, µM (series often up to 46.2 µM), hits mostly inhibitors; chicken DT40 Tdp1-/-;hTDP1 cells + 20 nM CPT, ATP luminescence, 48 h; note: nearly all actives have a fitted effect of over 55% in size
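Cell growth measured by CellTiter-Glo luminescence after a minimum 48 h, 37 C compound exposure with 20 nM CPT in Tdp1-knockout DT40 cells stably expressing hTDP1, seeded 400/well; qHTS titration format.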
TDP1 cell noCPT = qHTS for Inhibitors of human tyrosyl-DNA phosphodiesterase 1 (TDP1): qHTS in cells in absence of CPT. Potency, µM (top dose mostly 46.2 µM), actives largely listed as inhibitors. DT40 Tdp1-/- hTDP1 cells, no CPT, ATP luminescence, 48 h. actives 15% (n = 420,000); note: nearly all actives have a fitted effect of over 55% in size
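Chicken DT40 Tdp1-/- cells complemented with human TDP1, screened without camptothecin (DMSO vehicle only), 400 cells/well. Compounds pin-transferred, cells incubated at 37 °C for at least 48 hr. Growth read as ATP-dependent luminescence (CellTiter-Glo, 30 min at RT).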
HT1080 IDH1KD tx = qHTS for induction of synthetic lethality in tumor cells producing 2HG: qHTS for the HT-1080-IDH1KD cell line. HT-1080 IDH1 knockdown viability, ATP luminescence, 48 h. Potency, µM (doses to about 46.1 µM), usual class: cytotoxic. actives 2% (n = 360,000)
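IDH1KD HT-1080 cells, 750/well, RPMI + 5% FBS; compound pinned after 2 h settling; 48 h, 37 °C; CellTiter-Glo luminescence; % activity normalised to DMSO and no-cell wells; curves fitted, classed by r2 and efficacy.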
A number is an active result; - = inactive; ? = inconclusive; . = no result shown; [ ] = dose if it differs, or a comment. Unless noted, calls come from the whole dose curve; as a rule, active = well fitted curve in the direction sought with a large enough effect; inconclusive = small, poorly fitted or top-dose-only effect, or another doubt; inactive = no such curve, though single readings can be large; an effect the other way counts as inactive or inconclusive.

SMILES | IL1B secr inh | HT1080NT lethal | TDP1 cell CPT | TDP1 cell noCPT | HT1080 IDH1KD tx
COC(=O)c1cnn(-c2ccc(C(=O)Nc3cccc(C(C)=O)c3)cc2)c1N | . | . | - | - | .
CCN(CC)c1ccc(/C=C2\C(=O)c3ccc(C(=O)O)cc3C2=O)cc1 | - | - | - | - | -
CC(C)C(c1nnnn1Cc1ccccc1)N1CCc2ccccc2C1 (stereo not given) | - | - | ? | 16.4µM | -[9.24 µM]
CSCCC(NS(=O)(=O)c1ccccc1F)C(=O)NCc1ccncc1 (stereo not given) | - | - | - | - | -
COc1ccc(Cl)cc1NC(=O)c1c(C(=O)Nc2cccc(C)c2C)sc2nc(C)cc(=O)n12 | . | . | ? | 21µM | .
Cc1ccc(Nc2nc(N)c3ccccc3n2)cc1C | -96.6 | - | 14.6µM | 23.1µM | ?
CCOC(=O)c1cnc2ccc(Cl)cc2c1NCCN(C)C | - | - | - | ? | -
O=C(NCc1ccccc1Cl)c1ccc(CSCc2cccc(F)c2)o1 | . | . | 26µM | ? | .
Cc1ccc(Cn2c(C)nc3ccc([N+](=O)[O-])cc3c2=O)cc1 | - | - | 18.4µM | 20.6µM | -
CCCc1cc(=O)[nH]c(SCC(=O)N(CC)c2c(N)n(Cc3ccccc3)c(=O)[nH]c2=O)n1 | - | - | - | - | -
Cc1coc2cc3oc(=O)c(CC(=O)NCCc4ccccc4F)c(C)c3cc12 | . | . | - | - | .
COc1ccccc1Cc1c(-c2cccc(Cl)c2)nc2ccc(C)cn12 | - | ? | 18µM | 15µM | ?
CCC(=NCc1ccc(Cl)c(Cl)c1)c1nc(-c2ccco2)oc1O | -64 | - | ? | ? | ?
COC(=O)c1cn(-c2ccccc2)nc1-c1ccc(OC)cc1 | - | - | - | ? | -
CCNC(=O)COC(=O)c1sccc1C | - | ? | - | - | -
COc1ccccc1/C=N/NC(=O)c1[nH]c(C)c(C(=O)N/N=C/c2ccccc2OC)c1C | - | - | - | - | -
CNc1nc(-c2ccccc2)c(-c2ccccc2)s1 | . | - | ? | ? | -
Cc1ccc2nc(NC(=O)CN(C)S(=O)(=O)c3cccc4nsnc34)sc2c1 | - | ? | 3.3µM | 2.9µM | 8.2µM
O=C1NC(=O)C2(CCCc3c([N+](=O)[O-])cccc32)N1 (stereo not given) | - | - | - | - | -
O=C(CCNC(=O)c1ccc(Br)cc1)Nc1ccccc1N1CCCCC1 | -80.2 | - | ? | ? | -
N#Cc1cccc(NC(=O)c2cc(C3CCCCN3S(=O)(=O)c3ccccc3)on2)c1 (stereo not given) | - | - | ? | 16µM | -
CCc1ccc(/C=N/NC(=O)c2cc(-c3cccc([N+](=O)[O-])c3)n[nH]2)cc1 | - | 7.31µM | 3.66µM | 2.91µM | 6.51µM
Cc1ccccc1OCCC(=O)Nc1ccc2c(C)cc(=O)oc2c1 | - | - | ? | - | -
CCCNC(=O)c1cc(C2CCCCN2S(=O)(=O)c2ccc(F)cc2F)on1 (stereo not given) | - | - | - | - | -
Cc1ccc(/C=C2\SC(=S)N(CCC(=O)NNC(=O)c3ccccc3O)C2=O)cc1 | - | ? | ? | ? | -
SMILES | IL1B secr inh | HT1080NT lethal | TDP1 cell CPT | TDP1 cell noCPT | HT1080 IDH1KD tx
Cc1cc(Cl)ccc1OC(C)C(=O)Nc1ccc(C(=O)Nc2ccccc2C(=O)O)cc1 (stereo not given) | - | - | ? | ? | ?
CCc1ccccc1NC(=O)CSc1nnc(Cn2nnc3ccccc32)n1C | - | - | - | - | -
C=CCCCCCCCCC(=O)OC | . | . | - | - | .
CCc1ccc(-c2nc(CS(=O)CC(=O)NCCN3CCCCCC3)c(C)o2)cc1 (stereo not given) | -55.5 | ? | ? | ? | ?
COC(=O)c1ccsc1NC(=O)CCS(=O)(=O)c1ccccc1 | - | - | ? | ? | -
O=C(Cc1ccc(F)cc1)N/N=C/c1ccncc1 | - | - | - | - | -
CCN(c1cc(C)cc(C)c1)S(=O)(=O)c1nnc(NC(=O)c2cccc(F)c2)s1 | . | . | 12µM | 13µM | .
CCCC1(c2ccccc2)NC(=O)N(CC(=O)Nc2sc(-c3ccccc3)cc2C(=O)OCC)C1=O (stereo not given) | - | 16.4µM | ? | ? | 11.6µM
CCCCCSc1nnc2c(n1)[nH]c1c(C)cccc12 | . | . | 9.2µM | 2.91µM | .
Cc1cc(-n2c(C)cc(C(=O)CSc3nc4ccccc4c(=O)n3Cc3ccco3)c2C)no1 | - | - | 23µM | 21µM | -
Cn1cc(CN2CCC(C(=O)NC(c3ccc(-c4ccccc4)cc3)c3cnccn3)CC2)c2ccccc21 (stereo not given) | - | 5.17µM | 13µM | 16.4µM | ?
CCN(c1ccccc1)S(=O)(=O)c1cc(C(=O)Nc2ccc(F)c(F)c2)ccc1F | -88.9 | 14.6µM | 23.1µM | ? | ?
CC(=O)Nc1nonc1-c1nc2ccccc2n1Cc1ccccc1 | - | 16µM | ? | ? | 12µM
CN1CCN(C(=O)c2ccc(-c3cnc4cccnn34)cc2)CC1 | - | - | - | - | -
Cc1ccc(NC(=O)Cn2c(=O)n(-c3ccc(C)cc3)c(=O)c3c2cnn3C)cc1 | . | . | - | - | .
COCCN1C(=O)C(=O)/C(=C(/O)c2ccc(S(=O)(=O)N3CCOCC3)cc2)C1c1cccc([N+](=O)[O-])c1 (stereo not given) | - | ? | - | - | -
Cc1nnc(SCc2nc3sc4c(c3c(=O)[nH]2)CCCC4)[nH]c1=O | - | - | - | - | -
Cc1cccc(C)c1-n1c(SCC(=O)N2CC(=O)Nc3ccccc32)nc2ccccc2c1=O | - | - | ? | ? | -
O=C(Nc1ccc(N2CCOCC2)cc1N1CCOCC1)c1ncoc1-c1cccc(F)c1 | ? | - | ? | ? | -
COc1cc2nc(N3CCCC(O)C3)c(CNCc3ccccc3C(F)(F)F)cc2c(OC)c1OC (stereo not given) | . | . | -[9.04 µM] | ? | .
S=C(NCC1CCCCC1)Nc1ccc(Oc2ccccc2)cc1 | -77 | - | ? | ? | -
